Test results reported in PubChem BioAssay (NCATS).
Where “and” joins values, the source holds several entries; their conditions need not be identical. Identical values can stand only once. Results filed as inconclusive are left out. Calls of active or inactive are those of the source. Unless noted, calls come from the whole dose curve; as a rule, active = well fitted curve in the direction sought with a large enough effect; inconclusive = small, poorly fitted or top-dose-only effect, or another doubt; inactive = no such curve, though single readings can be large; an effect the other way counts as inactive or inconclusive.

Experiments:
[1] = target: Alpha-galactosidase A (Homo sapiens) (UniProt P06280); assay: Counterscreen for Glucocerebrosidase Inhibitors: qHTS Assay for Human alpha-Galactosidase at pH 4.5 (AID 992); note: 0% is about no effect
Alpha-galactosidase A (Homo sapiens), sequence (P06280 whole entry, looked up): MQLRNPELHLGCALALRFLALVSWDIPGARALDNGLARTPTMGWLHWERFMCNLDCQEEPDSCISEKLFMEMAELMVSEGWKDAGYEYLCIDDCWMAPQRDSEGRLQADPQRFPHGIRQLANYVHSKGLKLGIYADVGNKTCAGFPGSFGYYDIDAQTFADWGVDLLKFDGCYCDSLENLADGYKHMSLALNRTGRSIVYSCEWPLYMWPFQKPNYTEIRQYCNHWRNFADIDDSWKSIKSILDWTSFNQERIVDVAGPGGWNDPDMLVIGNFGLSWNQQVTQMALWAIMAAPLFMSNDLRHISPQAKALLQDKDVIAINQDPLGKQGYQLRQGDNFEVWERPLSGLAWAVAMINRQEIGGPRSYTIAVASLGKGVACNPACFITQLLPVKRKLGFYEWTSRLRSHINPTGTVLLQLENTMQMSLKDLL
Outline: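 Quantitative HTS: compounds tested from 0.7 nM up to 77 uM against 2 nM enzyme with 80 uM 4-MU alpha-D-galactopyranoside. The 20 min room-temperature reaction is stopped with 1M NaOH/1M glycine, pH 10.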

[2] = target: alpha-glucosidase (Oryza sativa, rice) (UniProt Q653V4); assay: Counterscreen for Glucocerebrosidase Inhibitors: qHTS Assay for Rice alpha-Glucosidase at pH 5.0 (AID 997);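 note: 0% = full activity with enzyme and -100% = basal without enzyme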
Outline: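 Rice alpha-glucosidase (4 nM final) with 400 uM 4-methylumbelliferyl-alpha-D-glucopyranoside in citrate buffer pH 5.0, 20 min at room temperature, stopped at pH 10; fluorescence 365/440 nm, compounds 0.7 nM–77 uM, AC50 from Hill fits.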

[3] = target: Alpha-galactosidase (Coffea arabica) (UniProt Q42656); assay: Counterscreen for Glucocerebrosidase Inhibitors: qHTS Assay for Coffee Bean alpha-Galactosidase at pH 5.9 (AID 998);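 note: plate controls were uninhibited enzyme for no effect and no-enzyme basal signal for full effect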
Alpha-galactosidase (Coffea arabica), sequence (Q42656 whole entry, looked up): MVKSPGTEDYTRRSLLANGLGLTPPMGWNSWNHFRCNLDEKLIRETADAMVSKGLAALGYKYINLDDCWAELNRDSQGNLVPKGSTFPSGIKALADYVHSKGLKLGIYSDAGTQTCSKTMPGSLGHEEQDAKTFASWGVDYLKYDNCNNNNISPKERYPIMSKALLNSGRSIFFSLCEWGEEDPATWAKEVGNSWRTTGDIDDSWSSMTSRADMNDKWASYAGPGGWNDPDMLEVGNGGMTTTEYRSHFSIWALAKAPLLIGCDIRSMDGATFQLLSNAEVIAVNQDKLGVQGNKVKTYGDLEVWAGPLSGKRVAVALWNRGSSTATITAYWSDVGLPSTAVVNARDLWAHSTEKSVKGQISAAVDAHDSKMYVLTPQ
Outline: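 Green coffee bean enzyme (2 nM final) was incubated with compounds (0.7 nM–77 uM) and 4-methylumbelliferyl alpha-D-galactopyranoside (80 uM) in citrate buffer pH 5.9, 20 min at room temperature. High-pH stop; fluorescence 365/440 nm; AC50 from Hill fits.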

[4] = target: DNA repair nuclease/redox regulator APEX1 (Homo sapiens) (UniProt P27695); assay: qHTS Validation Assay for Inhibitors of the Human Apurinic/apyrimidinic Endonuclease 1 (APE1) (AID 1705;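 note: TAMRA fluorescence gain over two minutes as APE1 cuts a quenched THF abasic duplex; % is set by controls: 0 for no effect and ±100 for the full control effect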)
DNA repair nuclease/redox regulator APEX1 (Homo sapiens), sequence (P27695 whole entry, looked up): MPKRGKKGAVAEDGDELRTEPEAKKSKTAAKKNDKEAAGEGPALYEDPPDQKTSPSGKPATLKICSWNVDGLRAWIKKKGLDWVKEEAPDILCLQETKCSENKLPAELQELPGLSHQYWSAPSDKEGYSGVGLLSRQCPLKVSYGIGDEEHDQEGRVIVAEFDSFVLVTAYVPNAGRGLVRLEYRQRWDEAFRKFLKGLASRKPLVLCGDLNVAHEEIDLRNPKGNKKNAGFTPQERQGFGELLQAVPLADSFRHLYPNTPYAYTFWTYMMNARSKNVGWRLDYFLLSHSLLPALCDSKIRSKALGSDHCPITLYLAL
Outline: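 Substrate: 50 nM final fluorophore/quencher THF-abasic duplex. Enzyme preincubated with compounds 15 min, RT. Progress derived from fluorescence difference, third minus first kinetic read.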

[5] = Counterscreen for APE1 Inhibitors: Fluorescent Dye Displacement Validation Assay (AID 1707);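 note: plate controls were ThO with dsDNA and no compound for no effect and ThO without dsDNA for full effect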
Outline: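 Compounds are scored by their ability to displace Thiazole Orange (250 nM) from a 50 nM TAMRA-tagged duplex bearing a tetrahydrofuran abasic site. Buffer is 50 mM Tris-HCl pH7.5, 50mM NaCl, 2 mM MgCl2, 0.01% Tween-20.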

[6] = target: Endonuclease 4 (Escherichia coli (strain K12)) (UniProt P0A6C1); assay: Counterscreen for APE1 Inhibitors: qHTS Validation Assay for Inhibitors of Endonuclease IV (AID 1708); note: % is set by controls: 0 for no effect and ±100 for the full control effect
Outline: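 2 nM enzyme was preincubated with compounds for 15 min at room temperature in 50 mM Tris-HCl pH 7.5, 50 mM NaCl, 2 mM MgCl2, 1 mM DTT, 0.01% Tween-20. 50 nM THF-abasic TAMRA/BHQ-2 duplex substrate started the reaction.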

[7] = qHTS for differential inhibitors of proliferation of Plasmodium falciparum line 7G8 (AID 1815);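 note: parasite growth measured after three days of incubation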; note: potency is the fitted concentration of half-maximal effect;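 for activity change, negative = inhibition: plate controls were vehicle wells for no effect and reference inhibitor wells for full effect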
[8] = qHTS for differential inhibitors of proliferation of Plasmodium falciparum line GB4 (AID 1816); conditions: Potency: Plasmodium falciparum GB4 proliferation inhibition;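 note: parasite growth measured after 72 h incubation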; note: potency is the fitted concentration of half-maximal effect;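 for activity change, negative = inhibition: 0% = vehicle DMSO and -100% = reference inhibitor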
[9] = qHTS for differential inhibitors of proliferation of Plasmodium falciparum line 3D7 (AID 1876); note: potency is the fitted concentration of half-maximal effect
[10] = qHTS for differential inhibitors of proliferation of Plasmodium falciparum line D10 (AID 1877);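 note: parasites grown with compound for 72 h before DNA staining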; note: potency is the fitted concentration of half-maximal effect;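 for activity change, negative = inhibition: plate controls were vehicle wells for no effect and reference inhibitor wells for full effect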
[11] = Validation of Assay for Modulators of Lamin A Splicing (AID 1459; active = well fitted curve in the direction sought with a large enough effect in the signal ratio; the % refers to the signal ratio;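 note: cells exposed to compound for two days before reading; 0% is about no effect; ratio rise marks activators and ratio drop marks inhibitors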)
Outline: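 Dual-reporter HeLa S3 line (lamin A-EGFP minigene, DsRed2) treated with compounds 48 hrs, 0.5% DMSO final. Endpoint: EGFP/DsRed2 total intensity ratio from laser-scanning microplate cytometry.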

[12] = Cell Viability - LYMP2-012 (AID 982);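 note: cellular ATP by luciferase luminescence where a drop means cytotoxicity; cells exposed to compound for one day before reading; 0% = DMSO only and full loss = 92 µM tetraoctylammonium bromide; nearly all actives have a fitted effect of over 55% in size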
[13] = Cell Viability - LYMP2-014 (AID 983);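 note: plate controls were DMSO only for no effect and 92 µM tetraoctylammonium bromide for full effect; nearly all actives have a fitted effect of over 50% in size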
Outline: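 Human lymphoblastoid cells (2500/well) were pre-incubated 5 hr at 37 C, then exposed to compounds in complete medium for 24 hr at 37 C. Intracellular ATP was read by CellTiter-Glo luminescence after 30 min at room temperature; AC50 from Hill fits.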

[14] = Cell Viability - LYMP2-018 (AID 985);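 note: compound exposure lasted 24 hr at 37 °C; plate controls were DMSO only for no effect and tetraoctylammonium bromide at 92 µM for full effect; nearly all actives have a fitted effect of over 50% in size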
Outline: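 Human lymphoblastoid cells (2500/well) were pre-incubated 5 hr at 37 C, then exposed to compounds for 24 hr at 37 C in complete medium. Viability was read as intracellular ATP by CellTiter-Glo luminescence; AC50 values came from Hill-equation fits.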

[15] = Cell Viability - LYMP2-020 (AID 986);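 note: plate controls were DMSO only for no effect and tetraoctylammonium bromide at 92 µM for full effect; nearly all actives have a fitted effect of over 55% in size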
Outline: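 Human lymphoblastoid cells, 2500/well, were pre-incubated 5 hr at 37 C, then exposed to compounds for 24 hr at 37 C in complete medium. Intracellular ATP was read by CellTiter-Glo luminescence, and AC50 was derived by Hill fitting of concentration-response data.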

[16] = Cell Viability - LYMP2-024 (AID 988);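 note: plate controls were DMSO only for no effect and 92 µM tetraoctylammonium bromide for full effect; nearly all actives have a fitted effect of over 60% in size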
Outline: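 Human lymphoblastoid cells (2500/well) in complete medium were preincubated 5 hr at 37 C, then exposed to compounds for 24 hr at 37 C. Intracellular ATP was read by CellTiter-Glo luminescence; AC50 from Hill-equation fits of concentration-response data.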

[17] = Cell Viability - LYMP2-026 (AID 989); note: % is set by controls: 0 for no effect and ±100 for the full control effect; nearly all actives have a fitted effect of over 50% in size
Outline: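 Human lymphoblastoid cells (2500/well) in complete medium were preincubated 5 hr at 37 C, then exposed to compounds for 24 hr at 37 C. Cellular ATP was read by CellTiter-Glo luminescence; AC50 from Hill-equation fits of concentration-response data.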

[18] = Cell Viability - LYMP1-002 - Assay at 24 hr (AID 993); note: % is set by controls: 0 for no effect and ±100 for the full control effect
Outline: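 Human lymphoblastoid LYMP1-002 cells, 2500/well in complete medium, were treated with compounds for 24 h at 37 C; intracellular ATP was read by CellTiter-Glo luminescence. AC50 values came from Hill-equation fits of qHTS concentration-response data.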

[19] = Cell Viability - LYMP1-002 - Assay at 40 hr (AID 994);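 note: 0% = DMSO only and full inhibition = 92 µM tetraoctylammonium bromide; nearly all actives have a fitted effect of over 60% in size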
Outline: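 Human lymphoblastoid cells, 2500/well in complete medium, were preincubated 5 hr at 37 C, then exposed to compounds for 40 hr at 37 C. Intracellular ATP was read by CellTiter-Glo luminescence after 30 min at room temperature; AC50 from Hill-equation fits.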

[20] = qHTS Assay for Lipid Storage Modulators (AID 1519; calls by dose curve; for activity change, negative = inhibition: % is set by controls: 0 for no effect and ±100 for the full control effect); conditions: Drosophila S3 cells, BODIPY lipid droplet/cell ratio, laser cytometry, cells loaded with oleic acid; for activity change, negative = inhibition: at 57.5 µM (top of the series)
Outline: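 Cells seeded at 5,000 per well were treated with compounds over a concentration series and loaded with oleic acid (400 uM, as added). Lipid droplet fluorescence (488 nm excitation, 500-530 nm channel) was read by laser-scanning cytometry and normalized to 20 uM Triacsin C.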

[21] = measured here: cell count channel max response
[22] = measured here: lipid channel max response

c1ccc(CCCN2CCN(CCOC(c3ccccc3)c3ccccc3)CC2)cc1
inactive: outcome [1] | outcome [2] | outcome [3] | Potency [4] | Potency [5] | Potency [6]
active: Potency [7] 4.47 µM | Potency [8] 7.08 µM | Potency [9] 11.2 µM | Potency [10] 10 µM

Cc1c(C(=O)c2cccc3ccccc23)c2cccc3c2n1[C@H](CN1CCOCC1)CO3
active: Potency [8] 7.94 µM | Potency [10] 12.6 µM
inactive: outcome [1] | outcome [2] | outcome [3] | Potency [4] | Potency [5] | Potency [6]

C[C@@H](N)Cc1cnc[nH]1
inactive: outcome [11] | Potency [4] | Potency [5] | Potency [8] | Potency [9] | Potency [10]

NC(CP(=O)(O)O)C(=O)O (stereo not given)
inactive: outcome [11] | Potency [5] | Potency [6] | Potency [7] | Potency [8] | Potency [9] | Potency [10]

Cc1nc(-c2ccc(-c3ccc(C(=O)N4CCc5cc6c(cc54)C4(CCN(C)CC4)CO6)cc3)c(C)c2)no1
inactive: outcome [1] | outcome [2] | outcome [3] | Potency [4] | Potency [5] | Potency [6]
active: Potency [7] 5.01 µM | Potency [8] 11.2 µM | Potency [9] 12.6 µM | Potency [10] 11.2 µM

CN[C@@H](C)[C@H](O)c1ccccc1
active: Potency [7] 12.6 µM | Potency [8] 10 µM
inactive: Potency [4] | Potency [5] | Potency [6]

COc1ccc(C(c2ccc(OC)cc2)C(Cl)(Cl)Cl)cc1
inactive: Potency [12] | Potency [13] | Potency [14] | Potency [15] | Potency [16] | Potency [17] | Potency [18] | Potency [19]

CC(C)(O)C(=O)Nc1ccc([N+](=O)[O-])c(C(F)(F)F)c1
inactive: Potency [12] | Potency [13] | Potency [14] | Potency [15] | Potency [16] | Potency [17] | Potency [18] | Potency [19]

NC(N)=NOCCC(N)C(=O)O (stereo not given)
3.95% and -21.7%: max response [20, 21]
4.87% and -17.2%: max response [20, 22]
inactive: outcome [1] | outcome [2] | outcome [3] | activity change, negative = inhibition [20] 1.36% and 1.85% | Potency [4] | Potency [5] | Potency [7] | Potency [8] | Potency [9] | Potency [10]

Nc1ccc(Sc2ccc(N)cc2)cc1
inactive: Potency [12] | Potency [13] | Potency [14] | Potency [15] | Potency [16] | Potency [17] | Potency [18] | Potency [19]

C#CC1(O)CCC2C3CCC4=CC(=O)CCC4(C)C3CCC21C (stereo not given)
10.4%: max response [20, 21]
15.6%: max response [20, 22]
inactive: activity change, negative = inhibition [20] 2.45%

CS(=N)(=O)CC[C@H](N)C(=O)O (stereo not given in full)
inactive: outcome [11] | Potency [4] | Potency [5] | Potency [7] | Potency [8] | Potency [9] | Potency [10]

CC(Cc1ccc(O)cc1)NCC(O)c1cc(O)cc(O)c1 (stereo not given)
inactive: Potency [4] | Potency [5] | Potency [6]
